High-throughput results: PubChem, National Center for Advancing Translational Sciences (NCATS)
The list is not random: actives were taken first. Their share in the collection is about 1.1%.
IMPase Li inh: qHTS Assay for Identifying the Cell-Membrane Permeable IMPase Inhibitors: Potentiation with Lithium. CHO-M1 cells, IP1 TR-FRET (IP-One), carbachol + lithium. Potency, µM (highest dose often 59.4 µM), inactives show top-dose activity, negative = IMPase inhibition, most hits filed as inhibitors. hit rate 0.35% among 210,000. AID 1457, 2008;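 further: IP1 builds up when IMPase is blocked and the TR-FRET signal falls; potency means the concentration at half of the fitted maximal effect; plate controls were basal vehicle for no effect and high inhibitor control for full effect; nearly all actives have a fitted effect of over 50% in size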
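Steps: plate 2000 CHO-M1 cells per well and culture 16–30 h; add compound and lithium; incubate 30 min, 37C; add d2-IP1 tracer and Eu cryptate anti-IP1 antibody in lysis buffer; read after 10 min at room temperature.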
ERK EGF block: qHTS Assay for Inhibitors of the ERK Signaling Pathway using a Homogeneous Screening Assay; Stimulation with EGF | hit rate 0.41% among 130,000 | Potency, µM (top dose mostly 11.5 µM), for inactives: top-dose activity change, negative = inhibition, actives largely listed as inhibitors | HEK293-V1b, EGF-stimulated phospho-ERK AlphaScreen;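 further: potency means the concentration at half of the fitted maximal effect; plate controls were stimulated vehicle wells for no effect and unstimulated vehicle basal for full effect; nearly all actives have a fitted effect of over 55% in size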
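In this qHTS, HEK293 cells with stable type-1 vasopressin (V1b) receptor were exposed to compound at 37C for 30 min, stimulated 5 min with EGF at 25 nM, lysed, and probed for phospho-ERK by AlphaScreen.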
NPSR antagonist: qHTS Assay for Antagonists of the Neuropeptide S Receptor: cAMP Signal Transduction; Q6W5P4; AID 1461, 2008; hit rate 1% among 220,000; Potency, µM (doses to about 38.3 µM), for inactives: at the top dose activity change, negative = inhibition, actives largely listed as inhibitors; CHO-NPSR cells, cAMP TR-FRET, antagonist mode; further: potency means the concentration at half of the fitted maximal effect; on the % scale 0 is the no-effect control and ±100 the full control effect; nearly all actives have a fitted effect of over 50% in size
Target sequence (Q6W5P4 whole entry, looked up): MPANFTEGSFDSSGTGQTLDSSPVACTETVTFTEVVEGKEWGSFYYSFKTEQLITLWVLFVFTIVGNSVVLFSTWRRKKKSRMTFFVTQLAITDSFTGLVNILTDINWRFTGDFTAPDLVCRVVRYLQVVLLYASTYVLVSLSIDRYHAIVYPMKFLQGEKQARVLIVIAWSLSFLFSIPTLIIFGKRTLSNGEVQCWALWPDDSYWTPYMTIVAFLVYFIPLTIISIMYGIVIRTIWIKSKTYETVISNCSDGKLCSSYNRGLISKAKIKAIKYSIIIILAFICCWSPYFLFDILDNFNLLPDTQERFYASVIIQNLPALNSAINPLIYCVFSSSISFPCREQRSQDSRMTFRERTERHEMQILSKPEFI
KinaseGlo FLuc: Counterscreen for Luciferase (Kinase-Glo TM) Inhibition | Luciferin 4-monooxygenase (Photuris pensylvanica), Q27757 | Kinase-Glo luciferase, ATP luminescence, 8 min | Potency, µM (top dose mostly 38.3 µM), for the others: at the highest dose activity change, negative = inhibition, hits mostly inhibitors | hit rate 0.28% among 200,000 | AID 1379, 2008; further: potency means the concentration at half of the fitted maximal effect; on the % scale 0 is the no-effect control and ±100 the full control effect; nearly all actives have a fitted effect of over 60% in size
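Recombinant Kinase-Glo luciferase, 10 uM ATP (linear range), luciferin; imidazole pH 7.2 / KCl / MgCl2 / Tween / BSA buffer; 8 min RT; luminescence.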
ERK pERK EGF: Confirmation Concentration-Response Assay for Inhibitors of the ERK Signaling Pathway using a Homogeneous Screening Assay; Stimulation with EGF; shares compounds with ERK EGF block; hit rate 60% among 60; HEK293 EGF-stimulated ERK phosphorylation, AlphaScreen; Potency, µM (top dose mostly 57.5 µM), for inactives: at the highest dose activity change, negative = inhibition, hits mostly inhibitors; AID 1725, 2009
cRaf kinase inh: Assay for Inhibitors of the ERK Signaling Pathway using a Homogeneous Screening Assay: c-Raf Inhibition; activity change, negative = inhibition, % at 76.9 µM; c-Raf kinase inhibition, homogeneous biochemical assay; 70 tested, under 10 active; shares compounds with ERK EGF block
MEK inh: Assay for Inhibitors of the ERK Signaling Pathway using a Homogeneous Screening Assay: MEK Inhibition | shares compounds with ERK EGF block | homogeneous MEK kinase activity assay, ERK pathway | Potency, µM (doses to about 76.9 µM), for inactives: at the top dose activity change, negative = inhibition, hits mostly inhibitors | 70 tested, under 10 active
Active calls of the source: *; ? = inconclusive; . = no result given; [ ] = another dose, or the depositor's remark. The call rests on the fitted dose curve; in most records, active means well fitted curve in the direction sought with a large enough effect; inconclusive means small, poorly fitted or top-dose-only effect, or another doubt; inactive means no such curve, though single readings can be large; an effect the other way counts as inactive or inconclusive.

SMILES | IMPase Li inh | ERK EGF block | NPSR antagonist | KinaseGlo FLuc | ERK pERK EGF | cRaf kinase inh | MEK inh
COc1cc2ncnc(Nc3cccc(Cl)c3)c2cc1OC | 31.8% | 0.251µM* | -25.8%[46.1 µM] | -7.0% | 0.199µM* | ? | -14.9%
COCCn1c(=O)cnc2cnc(Nc3cccc(OC)c3)nc21 | 5.3% | . | . | . | . | . | .
Cc1ccnc(NC(=O)c2sc3cc(Cl)ccc3c2Cl)c1 | 19.0% | 4.0% | -1.7% | 2.5% | . | . | .
COc1ccc(C(=O)OC(COc2ccccc2)Cn2ccnc2)cc1 (centres undefined) | 7.3% | 7.08µM* | 15.9% | -0.9% | 14.1µM* | -8.4 | -14.8%
COc1cccc([C@@H]2Oc3ccc(OC)cc3C(=O)[C@H]2OC(=O)NC2CCCC2)c1 | 6.3% | 9.2% | . | -0.5% | . | . | .
O=[N+]([O-])c1ccccc1N/N=C/c1ccc2c(c1)OCO2 | -3.0% | ? | 9.5% | ? | ? | -9.8 | -1.1%
CNc1cccc2c1C(=O)c1ccccc1C2=O | 6.4% | 10µM* | -15.5%[46.1 µM] | -8.7% | 14.1µM* | -8.8 | -19.1%
O=C(O)c1cc(-c2ccccc2)nc2ccccc12 | -10.8% | 0.8% | -13.3% | -1.0% | . | . | .
C[C@]12CC[C@H]3c4ccc(O)cc4CC[C@@H]3[C@H]1C/C(=N/O)[C@H]2O | 5.8% | . | . | -4.2%[7.66 µM] | . | . | .
COc1ccc(N=C2C(=Nc3ccc(OC)cc3)N(c3ccc(OC)cc3)C(=S)N2C)cc1 | 44.7%[38.3 µM] | . | -14.7%[46.1 µM] | 16.4% | 7.94µM* | 5.7 | -13.1%
COC(=O)N1CCC2(CCN(C(=O)NC(C)C)CC2)CC1 | 0.6% | -0.9% | . | 1.3% | . | . | .
O=C(NC1=NCCS1)C1COc2ccccc2O1 (centres undefined) | 1.9%[38.3 µM] | . | -2.1%[46.1 µM] | 7.94µM* | . | . | .
O=C1C(NS(=O)(=O)c2cccs2)=C(N2CCN(Cc3ccccc3)CC2)C(=O)c2ccccc21 | . | 15.8µM* | -35.3% | . | . | . | .
CCCCCCCC[N+](CCCCCCCC)(CCCCCCCC)CCCCCCCC | 22.6% | . | . | . | . | . | .
CN(C)c1ccnc(Nc2ccccc2)c1C#N | 2.9% | 6.9%[57.5 µM] | -17.7% | . | . | . | .
CN(C)S(=O)(=O)c1cccc(-c2nn(-c3ccccc3)cc2/C=C2\SC(=S)NC2=O)c1 | 14.2% | ? | 7.94µM* | -2.4% | . | . | .
c1ccc(-n2nnnc2Sc2ncnc3sc4c(c23)CCCC4)cc1 | 7.5% | 0.2% | -26.2% | -0.2% | . | . | .
O=[N+]([O-])c1cccc(Cl)c1 | 7.2% | . | . | . | . | . | .
COc1ccc(S(=O)(=O)CCc2nnc(NC(=O)c3cccs3)s2)cc1 | ? | . | -9.7%[46.1 µM] | -1.5% | . | . | .
Cc1ccc(/C(C#N)=C\c2ccc(N3CCOCC3)o2)cc1 | 24.7% | . | ? | -0.7% | . | . | .
CC(C)(S)[C@H](N)C(=O)O | -1.1% | 2.0% | . | -6.5%[7.66 µM] | . | . | .
COc1cccc(-c2cn3nc4c(nc3n2)CCCC4)c1 | -9.4%[38.3 µM] | . | -9.3%[46.1 µM] | 10µM* | . | . | .
CCCCCC(=O)O[C@@]1(C(C)=O)CCC2C3CCC4=CC(=O)CC[C@@]4(C)C3CC[C@]21C (some centres undefined) | 19.0% | 20.7% | . | -5.0% | . | . | .
Cc1sc2ncnc(N)c2c1C | . | -6.9%[57.5 µM] | 14.3% | . | . | . | .
CCc1c(C)nc2cc(-c3ccc(OC)c(OC)c3)nn2c1NCC1CC1 | 10.9%[38.3 µM] | . | 12.6µM* | 1.0% | . | . | .
